# Compound activity deposited in PubChem by National Center for Advancing Translational Sciences (NCATS).
# TDP1 cell CPT: growth inhibition of DT40 Tdp1-/-;hTDP1 cells with camptothecin (screen for TDP1 inhibitors); Potency, µM (doses to about 46.2 µM), inactives show at the highest dose activity change, negative = growth inhibition, hits mostly inhibitors; AID 686979; hit rate 12% among 420,000; chicken DT40 Tdp1-/-;hTDP1 cells + 20 nM CPT, ATP luminescence, 48 h; further: nearly all actives have a fitted effect of over 55% in size
#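 Chicken DT40 Tdp1-/- cells stably complemented with human TDP1 were seeded at 400 cells/well in medium containing 20 nM camptothecin, exposed to pin-transferred compounds, and grown at 37 °C for at least 48 hr. Viability was read as ATP luminescence.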
# KB-3-1 cytotox: kills parental KB-3-1 adenocarcinoma cells. KB-3-1 viability, CellTiter-Glo ATP luminescence, 72 h. Potency, µM (doses to about 46.1 µM), most hits filed as cytotoxic. hit rate 1.4% among 400,000; further: nearly all actives have a fitted effect of over 60% in size
#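 Cells are dispensed, compounds pinned in, plates held at 37 °C for 72 h, then CellTiter-Glo is added and luminescence read after 10 minutes. Cell line: parental KB-3-1 in phenol-red-free DMEM, 10% FBS.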
# KB-V1 MDR tox: kills drug-selected multidrug resistant KB-V1 cells; KB-V1 MDR cells viability, CellTiter-Glo, 72 h; Potency, µM (series often up to 46.1 µM), hits mostly cytotoxic; AID 1347076; hit rate 3.4% among 400,000; further: nearly all actives have a fitted effect of over 60% in size
#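 Potencies derive from concentration-effect curves fitted to normalized luminescence (CellTiter-Glo) of KB-V1 cells treated for 72 h at 37 degrees C in phenol-red-free DMEM containing 10% FBS.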
# HT1080-NT tox: kills 2HG-producing HT-1080-NT fibrosarcoma cells; HT-1080-NT fibrosarcoma viability, CellTiter-Glo ATP luminescence, 48 h; Potency, µM (top dose mostly 46.1 µM), without a hit: at the top dose activity, negative = less viability, hits mostly cytotoxic; hit rate 1.6% among 360,000; AID 686970;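 further: NT is the 2HG producing partner of a matched IDH1 knockdown line; 0% = DMSO-treated cells and -100% = media-only wells without cells; nearly all actives have a fitted effect of over 55% in size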
#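 Viability of the 2HG-overproducing fibrosarcoma line after 48 hours of compound exposure at 37 degrees C was determined by luminescence with CellTiter-Glo, and concentration-effect curves were then fitted and categorized.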
# HT1080 IDH1KD tx: toxicity to HT-1080 IDH1 knockdown cells (counter line). Potency, µM (doses to about 46.1 µM), for inactives: top-dose activity, negative = toxicity, hits mostly cytotoxic. hit rate 2% among 360,000. HT-1080 IDH1 knockdown viability, ATP luminescence, 48 h. AID 686971;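 further: 0% = DMSO wells and -100% = cell-free medium wells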
#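 Knockdown cells (IDH1KD HT-1080) received compounds 2 h after plating at 750 cells/well and were kept 48 h at 37 °C in 5% FBS RPMI. A CellTiter-Glo luminescence read gave % activity for curve fitting.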
# TDP1 cell noCPT: qHTS for Inhibitors of human tyrosyl-DNA phosphodiesterase 1 (TDP1): qHTS in cells in absence of CPT | DT40 Tdp1-/- hTDP1 cells, no CPT, ATP luminescence, 48 h | Potency, µM (series often up to 46.2 µM), for the others: at the top dose activity change, negative = growth inhibition, most hits filed as inhibitors | hit rate 15% among 420,000 | AID 686978, 2013; further: nearly all actives have a fitted effect of over 55% in size
#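 Compound effects on proliferation are scored in DT40 Tdp1-/-;hTDP1 cells in the absence of CPT. ATP levels (CellTiter-Glo luminescence) are recorded after a ≥48 hr, 37 °C incubation.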
# Active calls of the source: *; i = inactive; ? = inconclusive; / = not tested or not shown; [ ] = dose if it differs, or a comment. A selection: hits, their analogues and other compounds. The true share with any hit is near 19%. The call rests on the fitted dose curve; in most records, active means well fitted curve in the direction sought with a large enough effect; inconclusive means small, poorly fitted or top-dose-only effect, or another doubt; inactive means no such curve, though single readings can be large; an effect the other way counts as inactive or inconclusive. Unless noted, on the % scale 0 is the no-effect control and ±100 the full control effect; potency means the concentration at half of the fitted maximal effect.
SMILES,TDP1 cell CPT,KB-3-1 cytotox,KB-V1 MDR tox,HT1080-NT tox,HT1080 IDH1KD tx,TDP1 cell noCPT
Cc1cc(C)cc(NC(=O)C2CCCN2S(=O)(=O)c2ccc3c(c2)C(C)(C)C(=O)N3C)c1 (configuration not stated),16.4µM*,i,i,6.8%,0.9%,?
COc1ccccc1NC(=O)C1CCCN(S(=O)(=O)c2ccc3c(c2)CC(C)N3C(C)=O)C1 (configuration not stated),?,i,i,-0.5%,-14.1%,7.31µM*
CCCC(=O)N(c1ccc2oc(C)c(C(C)=O)c2c1)S(=O)(=O)c1ccc(C)c([N+](=O)[O-])c1,18.4µM*,i,i,13.7%,11.0%,16.4µM*
COc1cc2c(cc1Cl)C(=O)C(F)(c1ccccc1)C(=O)N2 (configuration not stated),?,i,?,-2.2%,-5.5%,?
COc1ccc(OC)c(S(=O)(=O)Nc2cc3c(cc2C)n(C)c(=O)c(=O)n3C)c1,-14.3%,/,/,/,/,-25.3%
Cc1ccc(S(=O)(=O)c2nnn3c2nc(NCCc2ccccc2)c2sccc23)cc1,16.4µM*,i,?,/,/,?
Cc1[nH]c2ccccc2c1SCCN,?,i,i,-1.1%,-1.2%,?
CCOCCCNC(=O)C(c1ccc(Cl)cc1)N(Cc1ccc2c(c1)OCO2)C(=O)c1ccc(NC(C)=O)cc1 (configuration not stated),?,i,i,/,/,?
CCOc1ccc(NC(=S)/C(=C(\[O-])c2ccc(C)c([N+](=O)[O-])c2)[n+]2ccccc2)cc1,?,i,i,4.5%,1.5%,14.6µM*
O=C(NCC1CCCCC1)c1csc([C@@H]2O[C@H](CO)[C@H](O)[C@H](O)[C@H]2O)n1,3.7%,i,i,-3.4%,16.4%,-2.1%
CNc1ccc(C=C2c3ccccc3-c3ccccc32)cc1,?,?,?,/,/,12.6µM*
COc1ccc(Nc2cc(NCCCO)c([N+](=O)[O-])c3nonc23)cc1,-25.1%,i,i,-27.4%,-27.9%,1.1%
O=C(O)CCS(=O)(=O)c1nc(-c2cccs2)cc(C(F)(F)F)n1,10.3µM*,i,i,?,?,14.6µM*
COc1ccc(-c2ccc3ncnc(N(C)Cc4csc(C)n4)c3c2)cc1OC,/,?,i,/,/,/
Clc1ccc(Cn2c(/C=C/c3ccco3)nc3ccccc32)cc1,?,i,i,?,?,?
CNC[C@@H]1OCc2ccccc2-c2c(n(C)c3ccccc23)C(=O)N([C@H](C)CO)C[C@H]1C,?,i,i,?,-24.0%,?
O=C(Cc1ccc(F)cc1)NCc1ccc2c(c1)CCN2C(=O)c1ccc(F)cc1,?,i,i,/,/,9.2µM*
O=C(NC(=S)N1CCCCCC1)c1cccc([N+](=O)[O-])c1,?,i,i,-0.5%[9.24 µM],-3.9%,16.4µM*
Cc1cc(C)n2nc(C(=O)OCC(=O)c3c[nH]c4ccccc34)nc2n1,-4.4%,i,i,5.3%,-2.7%,8.7%
CC(=O)c1sc2c(c1OC(=O)c1ccc(Cl)cc1Cl)c(=O)n(-c1ccccc1)c(=S)n2-c1ccccc1,?,?,?,1.46µM*,2.59µM*,20.6µM*
O=C(COC(=O)/C=C/c1ccc(Cl)c(Cl)c1)NC1CCCC1,3.4%,i,i,6.3%,7.5%,-12.1%
Cc1ccc(NC(=O)c2cc3ccccc3oc2=O)cc1S(=O)(=O)N(C)C,-0.8%,i,i,2.4%,4.5%,-1.5%
Cc1ccc(CCC(=O)Nc2ccc(N(C)C)cc2)o1,16.4µM*,i,i,0.3%,-1.3%,?
CCCN(CCC)C(=O)CSc1nc2ccccc2c(=O)n1Cc1ccco1,18.4µM*,/,/,/,/,20.6µM*
Cc1cccc(C(=O)Nc2sc3c(c2C(=O)Nc2ccccc2)CCC3)c1,-26.6%,i,i,/,/,?
SMILES,TDP1 cell CPT,KB-3-1 cytotox,KB-V1 MDR tox,HT1080-NT tox,HT1080 IDH1KD tx,TDP1 cell noCPT
Cc1c(-c2ccccc2)c(P(=O)(N2CCOCC2)N2CCOCC2)c2ccccn12,25.9µM*,i,i,1.5%,16.9%,?
CCCC(=O)c1cc(F)c(N2CCN(S(=O)(=O)c3ccccc3)CC2)cc1C,16.4µM*,i,?,-20.8%,-2.9%,11.2µM*
COc1ccc(C(CNC(=O)c2cccc(S(=O)(=O)N(C)c3ccccc3)c2)N2CCCC2)cc1 (configuration not stated),?,i,i,-2.7%,-1.9%,4.11µM*
CN1C(=O)CC2(C)C1=CCc1scnc12 (configuration not stated),7.3%,i,i,10.1%,14.1%,-5.3%
COC(=O)c1ccc(Cn2nnc3sc4c(c3c2=O)CCC(C)C4)cc1 (configuration not stated),?,i,i,/,/,?
Cc1ccc(C(=Cc2ccc([N+](=O)[O-])cc2)C(=O)O)cc1,?,i,i,0.6%,5.5%,11.9%
CC(=O)Nc1ccc(NC(=O)C2(C)Cc3c(-c4cccc(C(N)=O)c4)ccnc3O2)cc1 (configuration not stated),8.7%,i,i,?,2.1%,-8.9%
CC12CCC(C(=O)N(CC3CO3)C1=O)C2(C)C (configuration not stated),-6.2%,i,i,4.3%,21.4%,-1.4%
COc1ccccc1OCc1ccc(C(=O)Nc2ccc(C)c(C)c2)o1,23.1µM*,/,/,/,/,?
O=C(NCc1cccc(Cl)c1)c1ccc(-c2cccnc2)c2ccoc12,?,i,i,1.8%,-15.7%,?
Cc1cc(NC(=O)CC2CCCC2)n(-c2nc3ccccc3[nH]2)n1,?,?,18.4µM*,?,18.4µM*,20.6µM*
Cc1cc(C)nc(/N=C(\N)Nc2ccc(SC(F)F)cc2)n1,13µM*,?,i,5.3%,-14.4%,11.6µM*
NC1=NC[C@@H](Cc2ccc(O)cc2)N1CCc1cc(C(F)(F)F)cc(C(F)(F)F)c1,?,i,i,0.4%,-3.3%,20.6µM*
COc1ccc(N2C(=O)/C(=C/c3cccs3)NC2=S)cc1,1.46µM*,i,?,-6.8%,8.3%,5.8µM*
COc1ccc(CNS(=O)(=O)c2ccc(F)c(C(=O)Nc3ccccc3OC)c2)cc1,-10.5%,i,i,0.4%,-26.4%,-1.0%
